Reference: PubChem BioAssay (NCI)
The panel holds about 83,000 compounds, 20% with a hit somewhere; the sample as a whole holds those more often.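 Each cell line was grown in a 96-well plate and treated with one concentration of compound for 48 hours. Values below 10 were considered active.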 Active and inactive are the calls of the source.

Tests used:
Assay in all cases: NCI-60 one-dose screen, 48 h (100 = growth as untreated, 0 = no growth, -100 = all killed)
Details in all cases: 10 µM unless noted
SK-MEL-2 melanoma = tested on: SK-MEL-2 melanoma
EKVX NSCLC = tested on: EKVX NSCLC
SN12C renal = tested on: SN12C renal
UO-31 renal = tested on: UO-31 renal
TK-10 renal = tested on: TK-10 renal
ACHN renal = tested on: ACHN renal
CAKI-1 renal = tested on: CAKI-1 renal
A498 renal = tested on: A498 renal
CCRF-CEM leukemia = tested on: CCRF-CEM leukemia
MOLT-4 leukemia = tested on: MOLT-4 leukemia
SR leukemia = tested on: SR leukemia
RPMI-8226 leukemia = tested on: RPMI-8226 leukemia
OVCAR-8 ovarian = tested on: OVCAR-8 ovarian
OVCAR-5 ovarian = tested on: OVCAR-5 ovarian
OVCAR-4 ovarian = tested on: OVCAR-4 ovarian
SK-OV-3 ovarian = tested on: SK-OV-3 ovarian
IGROV1 ovarian = tested on: IGROV1 ovarian
OVCAR-3 ovarian = tested on: OVCAR-3 ovarian
HS 578T breast = tested on: HS 578T breast
NCI/ADR-RES ovarian = tested on: NCI/ADR-RES ovarian

Measured: growth

CN1CCN(Cc2ccc(NC(=O)c3cncc(C#Cc4cnccc4C(F)(F)F)c3)cc2C(F)(F)F)CC1
inactive: SK-MEL-2 melanoma 73.4% | EKVX NSCLC 87.6% | SN12C renal 75.7% | UO-31 renal 67.2% | TK-10 renal 109% | ACHN renal 75.8% | CAKI-1 renal 93.8% | A498 renal 78.4% | CCRF-CEM leukemia 82.9% | MOLT-4 leukemia 45.7% | SR leukemia 37.3% | RPMI-8226 leukemia 70.6% | OVCAR-8 ovarian 92.2% | OVCAR-5 ovarian 67.4% | OVCAR-4 ovarian 59.2% | SK-OV-3 ovarian 89% | IGROV1 ovarian 58.3% | OVCAR-3 ovarian 105% | HS 578T breast 53% | NCI/ADR-RES ovarian 85.8%

COc1ccc(-c2ncc(-c3ccccc3)[nH]2)cc1OC
inactive: SK-MEL-2 melanoma 118% | EKVX NSCLC 106% | SN12C renal 100% | UO-31 renal 109% | TK-10 renal 256% | ACHN renal 111% | CAKI-1 renal 108% | A498 renal 89.2% | CCRF-CEM leukemia 18% | SR leukemia 11% | RPMI-8226 leukemia 89.5% | OVCAR-8 ovarian 113% | OVCAR-5 ovarian 113% | OVCAR-4 ovarian 116% | SK-OV-3 ovarian 125% | IGROV1 ovarian 119% | OVCAR-3 ovarian 103% | HS 578T breast 102% | NCI/ADR-RES ovarian 121%
active: MOLT-4 leukemia -81.9%

COc1ccc(C(O)c2cc3c(N)c(C(=O)Nc4ccccc4)sc3nc2C)cc1 (stereo not given)
inactive: EKVX NSCLC 26% | SN12C renal 21.5% | UO-31 renal 19.1% | TK-10 renal 44.2% | ACHN renal 25.7% | CAKI-1 renal 15.1% | MOLT-4 leukemia 11.4% | OVCAR-5 ovarian 27.1% | OVCAR-4 ovarian 42.6% | IGROV1 ovarian 12.6% | NCI/ADR-RES ovarian 13.7%
active: SK-MEL-2 melanoma 9.47% | A498 renal -20.8% | CCRF-CEM leukemia 4.7% | SR leukemia -15.3% | RPMI-8226 leukemia 5.81% | OVCAR-8 ovarian 8.92% | SK-OV-3 ovarian -9.84% | OVCAR-3 ovarian -16.7% | HS 578T breast 3.96%

CCC1(CC)NC(=O)c2c(c3ccc(Cl)c(Cl)c3n2C)C1C#N (stereo not given)
inactive: SK-MEL-2 melanoma 115% | EKVX NSCLC 95.5% | SN12C renal 84% | UO-31 renal 70.5% | TK-10 renal 127% | ACHN renal 95.5% | CAKI-1 renal 66.6% | A498 renal 84.9% | CCRF-CEM leukemia 19.4% | RPMI-8226 leukemia 88.6% | OVCAR-8 ovarian 93.6% | OVCAR-5 ovarian 81.4% | OVCAR-4 ovarian 91.8% | SK-OV-3 ovarian 91.7% | IGROV1 ovarian 74.6% | OVCAR-3 ovarian 94.6% | HS 578T breast 97.1% | NCI/ADR-RES ovarian 91.5%
active: MOLT-4 leukemia 4.72% | SR leukemia 5.94%

O=c1[nH]nc(-c2ccc(Br)cc2)cc1Cc1ccc(O)cc1
inactive: SK-MEL-2 melanoma 107% | EKVX NSCLC 51.7% | SN12C renal 90.5% | UO-31 renal 77.3% | TK-10 renal 139% | ACHN renal 105% | CAKI-1 renal 98.1% | A498 renal 103% | MOLT-4 leukemia 17.9% | RPMI-8226 leukemia 53.8% | OVCAR-8 ovarian 92.7% | OVCAR-5 ovarian 106% | OVCAR-4 ovarian 97.6% | SK-OV-3 ovarian 92.9% | IGROV1 ovarian 82.4% | OVCAR-3 ovarian 92.4% | HS 578T breast 64.1% | NCI/ADR-RES ovarian 71%
active: CCRF-CEM leukemia -9.56% | SR leukemia -29.1%

CC(=O)Nc1ccc(S(=O)(=O)NC2CCCCC2)cc1
inactive: SK-MEL-2 melanoma 108% | EKVX NSCLC 95.2% | SN12C renal 91% | UO-31 renal 85.2% | TK-10 renal 90.2% | ACHN renal 91.7% | CAKI-1 renal 98.5% | A498 renal 64.3% | CCRF-CEM leukemia 96.3% | MOLT-4 leukemia 101% | SR leukemia 99% | RPMI-8226 leukemia 94.3% | OVCAR-8 ovarian 101% | OVCAR-5 ovarian 93.9% | OVCAR-4 ovarian 113% | SK-OV-3 ovarian 97.3% | IGROV1 ovarian 103% | OVCAR-3 ovarian 110% | HS 578T breast 92.7% | NCI/ADR-RES ovarian 99.7%

O=C(OCc1nc2nc(Cl)nc(N3CCOCC3)c2[nH]1)n1ccnc1
inactive: EKVX NSCLC 62.1% | OVCAR-5 ovarian 22.3% | SK-OV-3 ovarian 46.2%
active: SK-MEL-2 melanoma -67.1% | SN12C renal 8.48% | UO-31 renal -81% | TK-10 renal -77.4% | ACHN renal -100% | CAKI-1 renal -68.8% | A498 renal -4.23% | CCRF-CEM leukemia -12% | MOLT-4 leukemia 9.71% | SR leukemia -14.2% | RPMI-8226 leukemia -35.7% | OVCAR-8 ovarian -44.9% | OVCAR-4 ovarian -38.3% | IGROV1 ovarian 2.36% | OVCAR-3 ovarian -84.9% | HS 578T breast 5.43% | NCI/ADR-RES ovarian 6.27%

CC1(C)CN(Cc2ccccc2)CCN1Cc1ccccc1
inactive: SK-MEL-2 melanoma 103% | EKVX NSCLC 106% | SN12C renal 96.1% | UO-31 renal 93.6% | TK-10 renal 96.3% | ACHN renal 109% | CAKI-1 renal 102% | A498 renal 85.8% | CCRF-CEM leukemia 90.9% | MOLT-4 leukemia 100% | SR leukemia 95.8% | RPMI-8226 leukemia 98% | OVCAR-8 ovarian 104% | OVCAR-5 ovarian 103% | OVCAR-4 ovarian 113% | SK-OV-3 ovarian 122% | IGROV1 ovarian 101% | OVCAR-3 ovarian 106% | HS 578T breast 99.1% | NCI/ADR-RES ovarian 105%
